Inconclusive results are not listed. Active and inactive are the calls of the source. The call rests on the fitted dose curve; in most records, active means well fitted inhibition curve with a large enough effect; inconclusive means small, poorly fitted or top-dose-only effect; inactive means no such curve, though single readings can be large or run the other way.
experiment: P-glycoprotein substrates identified in KB-3-1 adenocarcinoma cell line, qHTS therapeutic library screen (AID 1346986); conditions: KB-3-1 parental cells viability, CellTiter-Glo, 72 h; series mostly up to 44.5 µM; activity change, negative = cytotoxicity: at the top concentration; further: nearly all actives have a fitted effect of over 60% in size
Method in brief: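 Cells seeded 500/well in DMEM/10% FCS; compounds pinned in dose-response; 72 h incubation; CellTiter-Glo added, 5 min, luminescence. KB-8-5-11 run ±tariquidar to test reversal of P-gp resistance.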

SMILES | outcome
CC(C)[C@@H](C)/C=C/[C@@H](C)[C@H]1CC[C@H]2C3=CC=C4C[C@@H](O)CC[C@]4(C)[C@H]3CC[C@]12C | inactive [at 17.4 µM]
CC1(CO)CC[C@]2(C(=O)O[C@@H]3O[C@H](CO)[C@@H](O)[C@H](O)[C@H]3O)CC[C@]3(C)C(=CCC4[C@@]5(C)C[C@H](O)[C@H](O[C@@H]6OC[C@@H](O)[C@H](O)[C@H]6O)[C@@](C)(CO)C5CC[C@]43C)C2C1 (stereo partly drawn) | inactive [at 9.29 µM]
O=C(/C=C/c1ccccc1)OCC1=CC[C@@H]2C(C(=O)O)=CO[C@@H](O[C@@H]3O[C@H](CO)[C@@H](O)[C@H](O)[C@H]3O)[C@H]12 | inactive [at 17.4 µM]
CCc1c(CC(N)=O)c2cc(OCCCP(=O)(O)O)ccc2n1Cc1ccccc1 | inactive
COc1c(OC2OC(CO)C(O)C(O)C2O)ccc(O)c1C(=O)OCc1ccccc1O[C@@H]1O[C@H](CO)[C@@H](O)[C@H](O)[C@H]1O (stereo partly drawn) | inactive [at 17.4 µM]
CNC(=O)O[C@H]1COc2ccc(N3CCN(C4COC4)CC3)cc2[C@@H]1NC(=O)c1ccc(F)cc1 | inactive
Cc1ccc2c(c1)C=Cc1cc(C)ccc1C2c1cn(Cc2ccc(C(=O)Nc3nn[nH]n3)o2)c(=O)[nH]c1=S | inactive
CC(/C=C/C1(O)C2(C)COC1(C)CC(=O)C2)O[C@@H]1O[C@H](CO)[C@@H](O)[C@H](O)[C@H]1O (stereo partly drawn) | inactive [at 17.4 µM]
Cc1c(N2C(=O)c3ccc(C(=O)O)cc3C2=O)c(=O)n(-c2ccccc2)n1C | inactive
O=C(CCO[C@@H]1O[C@H](CO)[C@@H](O)[C@H](O)[C@H]1O)c1ccc(O)cc1 | inactive
COc1cccc(-c2ccc([C@@H](Oc3cc(-c4ccc(C[C@H](N)C(=O)O)cc4)nc(N)n3)C(F)(F)F)cc2)c1 | inactive
Clc1ccc2c(c1)C1=NCCN1c1c(-c3noc(C4CC4)n3)ncn1-2 | inactive
Cc1cc(N2CCCCC2)nc2ccccc12 | inactive
C[C@@H]1C[C@H](O[C@@H]2O[C@H](CO[C@@H]3OC[C@](O)(CO)[C@H]3O)[C@@H](O)[C@H](O)[C@H]2O)CC(C)(C)[C@H]1/C=C/[C@@H](C)O | inactive [at 17.4 µM]
CC(=O)O[C@@H]1C[C@]2(C)[C@@]3(CCC4[C@@]5(C)CC[C@H](O[C@@H]6O[C@H](C(=O)O)[C@@H](O)[C@H](O[C@@H]7O[C@H](CO)[C@H](O)[C@H](O)[C@H]7O[C@@H]7O[C@@H](C)[C@H](O)[C@@H](O)[C@H]7O[C@@H]7OC[C@](O)(CO)[C@H]7O)[C@H]6O[C@@H]6O[C@H](CO)[C@H](O)[C@H](O)[C@H]6O)C(C)(C)C5CC[C@]42C)O[C@@H](O)[C@]12C3CC(C)(C)[C@@H](OC(=O)/C=C/c1ccc(O)c(O)c1)[C@@H]2OC(=O)/C=C/c1ccccc1 (stereo partly drawn) | inactive [at 9.29 µM]
CC1=CC(=O)CC(C)(C)C1(O)CCC(C)O (stereo not drawn) | inactive
C/C(=C\CCC(C(=O)O)C1CCC2(C)C3=C(CCC12C)C1(C)CCC(=O)C(C)(C)C1CC3)C(=O)O (stereo not drawn) | inactive [at 17.4 µM]
COc1cc(COC2OC(CO)C(O)C(O)C2O)cc(OC)c1O (stereo not drawn) | inactive
CC(=O)c1c(C)cc(O)cc1O[C@@H]1O[C@H](CO)[C@@H](O)[C@H](O)[C@H]1O | inactive

SMILES | outcome
CC(=O)OC[C@]12[C@H](OC(C)=O)C(=O)[C@@H]3[C@@H](OC(C)=O)[C@@]14O[C@@]3(C)COC(=O)c1cccnc1[C@@H](C)[C@H](C)C(=O)O[C@@H]([C@H](OC(C)=O)[C@@H]2OC(C)=O)[C@]4(C)O | inactive [at 17.4 µM]
NC1CCC(N[C@@H]2C[C@H]2c2ccccc2)CC1 (stereo partly drawn) | inactive
CCOc1nc2cccc(C(=O)OCc3oc(=O)oc3C)c2n1Cc1ccc(-c2ccccc2-c2noc(O)n2)cc1 | inactive
CNC(=O)[C@H]1O[C@@H](n2cnc3c(NCc4ccc(N)c(I)c4)ncnc32)[C@H](O)[C@@H]1O | inactive [at 9.29 µM]
COc1ccc(C)c2sc(NC(=O)c3ccncc3)nc12 | inactive
CC(=O)NC(C(=O)OC1CCC(C)(C)C2CC=C3C(=O)OCC3(O)C12C)C(C)C (stereo not drawn) | inactive [at 17.4 µM]
COC(=O)C1=CO[C@@H](O[C@@H]2O[C@H](CO)[C@@H](O)[C@H](O)[C@H]2O)[C@@H]2[C@@H](C)[C@@H](O)C[C@H]12 | inactive
CC1CC(O)C2(C)C(C(=O)O)=CCCC2C1(C)CCc1ccoc1 (stereo not drawn) | inactive
CC(=O)O[C@H](C[C@@H](C)[C@H]1C(=O)[C@H](O)[C@@]2(C)[C@@H]3CCC4C(C)(C)[C@@H](O[C@@H]5OC[C@H](O)[C@H](O)[C@H]5O)CC[C@@]45C[C@@]35CC[C@]12C)[C@@H]1OC1(C)C (stereo partly drawn) | inactive [at 17.4 µM]
CC[C@H]1OC(=O)[C@H](C)[C@@H](O[C@H]2C[C@@](C)(OC)[C@@H](O)[C@H](C)O2)[C@H](C)[C@@H](O[C@@H]2O[C@H](C)C[C@H](N(C)C)[C@H]2O)[C@@](C)(O)C[C@@H](C)[C@@H]2N[C@@H](COCCOC)OC([C@H]2C)[C@]1(C)O | inactive
CC(C)=CCc1ccc(Oc2c(O)cc(C)cc2CO)c(C(=O)O)c1O | inactive
CC(=O)O[C@@H]1[C@H](O[C@@H]2O[C@H](CO)[C@@H](O)[C@H](O)[C@H]2O)[C@@H](O[C@@H]2O[C@@H](C)[C@H](O)[C@@H](O[C@@H]3O[C@H](CO)[C@@H](O)[C@H](O)[C@H]3O)[C@H]2O)[C@H](OC(=O)C23CCC4(C)C(=CCC5C6(C)CC(O)C(O[C@@H]7O[C@H](C(=O)O)[C@@H](O)[C@H](O)[C@H]7O)C(C)(C(=O)O)C6CCC54C)C2CC(C)(C)CC3O)O[C@@H]1C (stereo partly drawn) | inactive [at 9.29 µM]
c1ccc(Nc2nc3c(s2)CCCc2[nH]ncc2-3)nc1 | inactive
O=C(NCC(=O)N1CC[C@H](NC2CCC(O)(c3ccc(-c4ncccn4)cn3)CC2)C1)c1cccc(C(F)(F)F)c1 (stereo partly drawn) | inactive
COc1cc(C2Oc3c(O)cc(CCCO)cc3C2CO)ccc1O[C@H]1O[C@H](C)[C@@H](O)[C@H](O)[C@@H]1O (stereo partly drawn) | inactive [at 17.4 µM]
CC(C)c1ccc(CC(=O)N2CCC[C@@H](c3cccc(OC(C)(C)C(=O)O)c3)C2)cc1 | inactive
Cc1cc(C)cc(NC(=O)Cc2ccc(OC(C)(C)C(=O)O)cc2)c1 | inactive
C[C@H]1CC[C@@]2(OC1)O[C@H]1CC3C4CC=C5C[C@H](O)C[C@@H](O[C@@H]6O[C@@H](C)[C@H](O)[C@@H](O)[C@H]6O[C@@H]6O[C@@H](C)[C@H](O)[C@@H](O)[C@H]6O)[C@]5(C)C4CC[C@]3(C)[C@H]1[C@@H]2C (stereo partly drawn) | inactive [at 17.4 µM]
COC(=O)C1=COC(OC2OC(CO)C(O)C(O)C2O)C2C1CC(OC(=O)C(O)CC(=O)O)C2C (stereo not drawn) | inactive [at 17.4 µM]

— PubChem BioAssay (NCATS)
